Test results: ChEMBL document CHEMBL3988442, “University of Dundee, Small-Polar-MMV Screening Library” (2021)
About 1,200 (3.2%) of roughly 38,000 compounds showed an effect of 50% or more. The median lay at about -58%. The list comes from a sample in which strong results are over-represented; it also holds similar structures and randomly drawn compounds.

The compounds below were run on Plasmodium falciparum (assay: Calibr Malaria Delayed Death Assay SOP). Conditions: concentration 4.99e-06 (unit not given; other assays of the set use mol/L).
Assay type: functional, organism-based
Design: scale not given: in the data most compounds retested in dose-response had high values

SMILES	Percent Effect
CN1CCCN(S(=O)(=O)c2cnn(C)c2)c2cc(Cl)ccc21	-19.46%
c1ccc2c(c1)COC1(CCCC1)N2	-67.59%
CC(C)C(NC(=O)N1CCS(=O)(=O)CC1)c1ccccc1Cl (configuration not stated)	-66.72%
CCC1CN(CC(=O)N2CCCC2)CCN1CCOC (configuration not stated)	-62.36%
CN1CCN(Cc2ccc(Cl)cc2)CC1C(=O)O (configuration not stated)	-101.8%
Cn1cc(CN2C[C@H]3CCN(C(=O)c4cscn4)C[C@H]3C2)cn1.O=C(O)C(F)(F)F	-59.18%
COc1cc(CN2CCCCCC2c2cccs2)cc(OC)c1O (configuration not stated)	-97.62%
CC(=O)Nc1cccc(-c2ccccc2CCN)c1	-111.2%
CCCN(CCC)c1ncc(S(=O)(=O)c2ccc(OC)cc2)c(N)n1	66.8%
CN(Cc1cccnc1)Cc1cncc2c1CCN(c1ccccn1)C2.Cl.Cl.Cl	-32.27%
CCOc1ccc(-c2cc(CCN)ccc2OC)cc1	-62.01%
c1ccc(CN(Cc2ncc[nH]2)Cc2nccs2)cc1	15.24%
COc1cccc(CN2CCC3(CC(Nc4ccncn4)C3)C2)c1F (configuration not stated)	-62.87%
COc1ccc(OC)c(NC(=O)c2cc3c([nH]c2=O)CCCC3=O)c1	-53.3%
CN(Cc1ccc(-n2cccn2)cc1)c1nc(N)nc2c1CCNCC2	57.31%
Cc1ccc(CN(Cc2ccncc2)C2CCN(C)CC2)s1	33.34%
c1cnc(N2CC3(CCN(C4CCOC4)CC3)c3ccccc32)nc1 (configuration not stated)	-111.6%
Cc1ccc(S(=O)(=O)N2CCC(S(=O)(=O)c3nncn3C)CC2)cc1C	-38.79%
CCCN1CCN(c2ccc(-c3nc(C)no3)cn2)CC1	-136.9%
Clc1ccc(N2CCC(C3CCN(Cc4cccnc4)CC3)C2)nc1 (configuration not stated)	9.118%
CN(Cc1ncc[nH]1)c1nc(-c2ccccn2)nc2c1CCNCC2	54.09%
CCCNC(=O)CCNC(=O)c1sc2ccc(F)cc2c1C	-59.54%

SMILES	Percent Effect
Cc1cc(NC(=O)NCCOc2ccc(Cl)cn2)no1	-49.88%
Cc1ccc(CSc2ncc(Br)c(C(=O)O)n2)cc1	-107.1%
Cc1noc(C)c1CSCc1csc(CS(C)(=O)=O)n1	-34.91%
Cc1ccc(S(=O)(=O)N2CCC(N3CCCCC3)CC2)cc1C	64.64%
Cc1ccc(N2CCC3(CCN(C(=O)c4ccsc4)CC3)C2)nn1	-9.92%
c1ccc2c(c1)nnn2CCCNC1CCOC2(CCOCC2)C1 (configuration not stated)	-5.834%
CCCN(CCC)c1ncc(S(=O)(=O)c2ccc(C)cc2)c(N)n1	12.69%
CN1CCN(C(=O)c2occc2CN2C(=O)Cc3ccccc32)CC1	53.65%
N#Cc1c(N)nc2c(c1-c1c[nH]nc1C1CCCCC1)CNCC2	6.508%
COc1cc2c(cc1CNC(=O)Cc1ccc(C)nc1)OC(C)C2 (configuration not stated)	-97.01%
CN1CCCCC1CCC(=O)NCCCn1ncc2ccccc21 (configuration not stated)	-37.16%
CC(C)CCN1C2(CCN(C(=O)C3(C)CC3)C2)c2ccccc2S1(=O)=O (configuration not stated)	-11.02%
CCC(N)C(=O)N1CCC(OCc2ccc(Cl)c(Cl)c2)CC1.Cl (configuration not stated)	65.86%
Cc1nn(C)c(C)c1S(=O)(=O)NCC1(C(N)=O)CCOCC1	-35.42%
Cc1ccc(S(=O)(=O)N2CCN(C)C3(CCC(=O)N(C)CC3)C2)s1 (configuration not stated)	-170.6%
CN(Cc1cccnc1)CC1CC12CCN(Cc1nccs1)CC2 (configuration not stated)	-24.57%
Cc1nc[nH]c1CN(Cc1ccccc1)Cc1nccs1	74.62%
Cc1ccc(OCCC(=O)N2CCOCC2c2ncon2)cc1C (configuration not stated)	-113.3%
Cc1cc(C)n(C2CN(CC(=O)N(C)Cc3ccc(C)o3)C2)n1	-1.347%
NC(=O)NCC1CCCCN1C(=O)c1cc(F)cc(F)c1 (configuration not stated)	-156.9%
COc1ccc(-c2cn3c(n2)CO[C@@H](CNCc2nccn2C)C3)cc1	20.49%
O=S(=O)(c1ccccc1)N1CCC[C@]2(C[C@@H](OCC3CC3)CO2)C1	-64.42%

SMILES	Percent Effect
CCCOc1cc(C)ccc1NC(=O)NCCNC(=O)C(C)C	-67.23%
COCC(Nc1nc(N(C)C)nc2c1CCNCC2)c1ccccn1 (configuration not stated)	-46.74%
CC(C)c1nc(C2CCCN2C(=O)CCn2cncn2)no1 (configuration not stated)	-126.6%
COc1cc2nc(NCc3ccc(C)nc3)nc(N)c2cc1OC	90.21%
CC(=O)C1(c2ccccc2)CCN(C(=O)CC2CNCCO2)CC1 (configuration not stated)	-46.22%
COc1ccc(CCC(=O)NCc2cc(C)on2)cc1	-56.8%
O=C(O)C(F)(F)F.O=C1[C@H]2CN(S(=O)(=O)C3CC3)C[C@H]2CN1Cc1cccnc1	-0.2941%
Cc1cccc(CN(Cc2cccnc2)C2CC(C)(C)NC(C)(C)C2)n1.O=C(O)CC(O)(CC(=O)O)C(=O)O	40.19%
Cc1cc(NCCNc2cccnc2)nc(-c2ccccc2O)n1	-179.2%
CNS(=O)(=O)CCCN1CCCN(Cc2ccccc2)CC1C (configuration not stated)	57.31%
CC(C)NC(=O)c1nn(C)c(NC(=O)Cc2ccccc2)c1F	-24.59%
CCCN(CCC)c1ncc(S(=O)(=O)c2ccccc2)c(N)n1	-11.95%
O=C(C1CCC1)N1CCC(C2CCN(Cc3ccc(Cl)cc3)C2)CC1 (configuration not stated)	64.14%
COc1ncccc1CNCc1c(C(C)C)nn(C)c1N(C)C	6.61%
COC(=O)CCCC(=O)N1CCCCC1c1ccc(F)cc1 (configuration not stated)	-184.4%
O=C(C1CCCC1)N1CCC(C2CCN(Cc3ccc(Cl)cc3)C2)CC1 (configuration not stated)	62.77%
O=C(NCCc1ccncc1)c1ccc(S(=O)(=O)NC2CCC2)cc1	-25%
Cc1cc(NCCO)nc(-c2ccccc2O)n1	-228.5%
CC(N)Cc1ccccc1Sc1ccccc1.O=C(O)/C=C\C(=O)O (configuration not stated)	77.8%
CC(C)CC(C)NC1CCN(c2cccc(-c3cscn3)c2)CC1 (configuration not stated)	51.64%
CC(=O)N1CCO[C@@H]2CN(C(=O)NCc3ccccc3)CC[C@@H]2C1	-111.3%
COc1cccc2c1ccn2CC(=O)Nc1nc[nH]n1	-178.4%

SMILES	Percent Effect
CC(C)(C)CC(=O)Nc1cnn(-c2ccccc2S(C)(=O)=O)c1	-5.765%
O=C(C1CCC1)N1CC[C@@H]2CN(Cc3cccnc3)S(=O)(=O)[C@@H]2CC1	-57.62%
COc1cc(C)sc1C(=O)NCCNc1ccccc1	14.03%
O=C(Cn1c(=O)oc2ccccc21)NCC1(O)CCc2ccccc21 (configuration not stated)	-139.2%
O=C(c1cccc(Cl)c1Cl)N1CCN(CC(O)Cn2cccn2)CC1 (configuration not stated)	-16.31%
CC(C)C(=O)NS(=O)(=O)CCc1ccccc1	-111.2%
COc1cc(C)sc1C(=O)NCCC(=O)N(C)Cc1ccccc1	58.21%
COc1cc(F)ccc1N(C)Cc1cccnc1	-76.29%
Cc1cccc(CN2CC[C@@H]3O[C@@H](C(=O)N4CCN(C)CC4)C[C@@H]32)c1	7.549%
O=C(c1cccnc1SC/C=C/c1ccccc1)N1CC[C@H](O)C1	-73.62%
NC(=O)Nc1ccc(C(=O)NCCn2cccc2)cc1	-116.7%
COc1c(CNCC(c2cccc(F)c2)N(C)C)c(C(C)C)nn1C (configuration not stated)	19.73%
COCC(=O)N1CCO[C@]2(CCC[C@H]2COC)C1	-73.03%
Cc1c[nH]c(CN2CCOC(c3ccc(Cl)c(Cl)c3)C2)c(C)c1=O (configuration not stated)	-31.43%
COCCCNC(=O)c1cc(-c2cnc(N3CCOCC3)nc2)cn1C.O=C(O)C(F)(F)F	-55.95%
CN(Cc1cccnc1)c1nc(-c2ccccn2)nc2c1CCNCC2	53.3%
Fc1cnc(N2CCN3C[C@H](Oc4cccnc4)C[C@H]3C2)nc1.O=C(O)C(F)(F)F.O=C(O)C(F)(F)F.O=C(O)C(F)(F)F	-67.51%
CSCC(=O)N(C)Cc1ccccc1	-13.25%
Cc1cc(CNC(=O)N2CCN(c3ccc(Cl)cn3)CC2)c(C)o1	-63.56%
Cc1cccc(C2CCCCCN2Cc2cn(C)nc2C)c1 (configuration not stated)	32.86%
COc1ccc(-c2ccccc2CN)c(OC)c1	59.74%
COc1ccc(-c2ncccc2C(=O)N2C[C@H]3CC[C@@H]2C3)cn1	-112.3%

SMILES	Percent Effect
Cc1cc(C)n(C2CN(CC(=O)N(C)Cc3ccsc3)C2)n1	24.51%
Clc1cccnc1N1CCC(C2CCN(Cc3cccnc3)CC2)C1 (configuration not stated)	-53.88%
Cc1cc(F)ccc1S(=O)(=O)N1CCN(C)c2ccncc21	20.68%
CS(=O)(=O)N1CCC(CNC(=O)C2CCC2)CC1	-20.15%
CCc1cnc(CN(C)C2CCN(CCCNS(C)(=O)=O)C2)o1 (configuration not stated)	-33.46%
O=C(c1cnn[nH]1)N(CCCO)Cc1cccnc1	-126.7%
O=C(CN1CCOCC1)Nc1ncc(Br)cc1Br	-123.1%
Cc1ccc(NCCNC(=O)c2cc(CC(C)C)n[nH]2)nn1	-140.2%
N#Cc1cnc2c(F)cc(F)cc2c1NC1CCN(CC(N)=O)CC1	-21.61%
O=C(COCCc1ccccc1)N1CCCC(n2cncn2)C1 (configuration not stated)	-37.64%
Cn1cccc1C(=O)N1C[C@H]2CC[C@@H]1CN(Cc1cscn1)C2	-15.16%
O=C(c1occc1CN1C(=O)Cc2ccccc21)N1CC(O)C1	-91.69%
CN(Cc1cc2n(n1)CCNC2)Cc1n[nH]c2c1CCC2	-20.1%
CCOCc1nc2c(c(N(C)Cc3snnc3C)n1)CCNCC2	-53.15%
Cc1nonc1CN(C)Cc1nc(-c2cccc(F)c2F)oc1C	-82.79%
OC1(CN2CCOC(Cn3cncn3)C2)CCCCC1 (configuration not stated)	-41.07%
Cc1ncc(CNCC(C)O)c2cc(C(=O)c3ccc(Br)cc3)oc12.Cl (configuration not stated)	8.12%
Cn1ccnc1CNC[C@H]1Cn2cc(-c3ccccc3)nc2CO1	55.94%
Cc1ccc(CN(Cc2[nH]cnc2C)C2CC(C)(C)NC(C)(C)C2)o1.O=C(O)CC(O)(CC(=O)O)C(=O)O	-80.85%
